The list is not random: actives were taken first. Their share in the collection is about 0.56%.
EPAC2 antagonist = blocks human EPAC2 exchange factor | AID 720708 | actives 0.18% (n = 360,000) | Potency, µM (top dose mostly 114 µM), inactives show at the highest dose activity, negative = inhibition, hits mostly inhibitors | Q8WZA2 | EPAC2 GEF exchange of Rap1B-BODIPY-GDP, fluorescence; further: potency means the concentration at half of the fitted maximal effect; on the % scale 0 is the no-effect control and ±100 the full control effect; nearly all actives have a fitted effect of over 45% in size
Target sequence (Q8WZA2 whole entry, looked up): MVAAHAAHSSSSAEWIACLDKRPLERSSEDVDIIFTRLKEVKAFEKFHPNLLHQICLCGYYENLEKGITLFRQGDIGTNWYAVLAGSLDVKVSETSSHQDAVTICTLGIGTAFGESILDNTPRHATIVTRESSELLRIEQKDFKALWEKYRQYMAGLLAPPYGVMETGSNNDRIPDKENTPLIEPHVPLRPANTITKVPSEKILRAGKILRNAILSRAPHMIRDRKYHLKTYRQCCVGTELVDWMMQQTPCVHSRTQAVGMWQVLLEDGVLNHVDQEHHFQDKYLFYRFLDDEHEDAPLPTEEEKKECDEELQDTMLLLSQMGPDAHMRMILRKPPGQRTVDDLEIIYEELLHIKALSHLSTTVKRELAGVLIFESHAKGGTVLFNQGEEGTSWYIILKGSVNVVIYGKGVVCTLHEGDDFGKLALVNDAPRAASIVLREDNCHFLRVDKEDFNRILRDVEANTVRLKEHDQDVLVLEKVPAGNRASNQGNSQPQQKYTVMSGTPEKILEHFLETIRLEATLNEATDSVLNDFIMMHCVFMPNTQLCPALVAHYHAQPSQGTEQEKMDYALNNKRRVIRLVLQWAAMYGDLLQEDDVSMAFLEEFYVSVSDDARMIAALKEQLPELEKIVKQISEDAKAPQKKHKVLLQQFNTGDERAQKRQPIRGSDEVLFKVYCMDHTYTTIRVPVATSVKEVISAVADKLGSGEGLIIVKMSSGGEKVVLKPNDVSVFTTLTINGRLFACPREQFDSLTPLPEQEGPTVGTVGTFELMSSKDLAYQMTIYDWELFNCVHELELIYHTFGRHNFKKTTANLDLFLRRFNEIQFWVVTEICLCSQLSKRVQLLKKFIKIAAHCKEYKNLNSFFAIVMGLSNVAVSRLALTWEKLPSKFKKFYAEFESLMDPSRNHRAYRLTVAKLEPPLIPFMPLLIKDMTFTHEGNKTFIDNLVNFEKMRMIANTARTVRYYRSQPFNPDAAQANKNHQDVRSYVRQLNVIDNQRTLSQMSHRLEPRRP
USP1-UAF1 inh = inhibitors of human USP1/UAF1 deubiquitinase; recombinant USP1/UAF1, Ub-Rhodamine cleavage fluorescence; AID 743255; Potency, µM (top dose mostly 57.1 µM), without a hit: top-dose activity change, negative = inhibition, hits mostly inhibitors; O94782; actives 0.23% (n = 390,000); further: potency means the concentration at half of the fitted maximal effect; on the % scale 0 is the no-effect control and ±100 the full control effect; nearly all actives have a fitted effect of over 60% in size
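USP1/UAF1 complex at 1 nM was preincubated with compound for 15 min at room temperature, then Ub-Rho substrate (150nM final) was added. Fluorescence (480/540 nm) was read kinetically, 6 reads every 60 seconds.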
LDHA inh = inhibitors of human lactate dehydrogenase A. P00338. purified LDHA, NADH/diaphorase-resazurin fluorescence; stronger effect = lower value. activity change, % (values are at about 110 or 230 µM). actives 0.15% (n = 480,000); in the data active means activity change below about -30%; inconclusive means mostly about -25% to -30%;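 further: plate controls were DMSO wells for no effect and wells without enzyme for full effect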
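Remaining NADH was detected by diaphorase (0.133 mg/mL) converting 37 µM resazurin to fluorescent resorufin, read at 0 and 20 minutes. The preceding 5-minute room-temperature reaction used 2 nM LDHA, 0.2 mM sodium pyruvate and 0.06 mM NADH at pH 7.4.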
EPAC2 agonist = activates human EPAC2 exchange factor; Q8WZA2; EPAC2 activation, biochemical qHTS; response scale: 100% = 6.5 mM cAMP response; Potency, µM (doses to about 154 µM), for inactives: at the top dose activation, hits mostly activators; actives 0.079% (n = 360,000); AID 720711; further: potency means the concentration at half of the fitted maximal effect; nearly all actives have a fitted effect of over 50% in size
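EPAC2 (100 nM) mixed with Rap1B loaded with BODIPY-GDP (250 nM) plus 50 uM unlabeled GDP; compounds pinned in, 5 min RT, then read every 5 min for 30 min (ex 480, em 540 nm). Normalized to cAMP control.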
EPAC1 agonist = activates human EPAC1 exchange factor; O95398; EPAC1 agonist qHTS, biochemical assay; response scale: 100% = response to 6.5 mM cAMP; Potency, µM (titrated, usually from 154 µM), inactives show at the highest dose activation, usual class: activators; actives 0.073% (n = 360,000); AID 720707; further: potency means the concentration at half of the fitted maximal effect; nearly all actives have a fitted effect of over 60% in size
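Normalized to 6.5 mM cAMP, activity reflects EPAC1-catalysed release of BODIPY-GDP from Rap1B, followed kinetically over 30 min at 480 nm excitation, 540 nm emission. Reaction contained 100 nM EPAC1, 250 nM Rap1B-BODIPY-GDP, 50 uM GDP.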
EPAC1 antagonist = antagonists of human EPAC1; actives 0.14% (n = 360,000); EPAC1 GEF assay, Rap1b-BODIPY-GDP exchange fluorescence; Potency, µM (titrated, usually from 115 µM), for the others: at the highest dose activity change, negative = inhibition, most hits filed as inhibitors;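 further: potency means the concentration at half of the fitted maximal effect; plate controls were vehicle for no effect and positive control for full effect; nearly all actives have a fitted effect of over 50% in size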
* hit, by the source's call; i = inactive; ? = inconclusive; . = no result shown; ! = not active in a repeat. Unless noted, the call rests on the fitted dose curve; in most records, active means well fitted curve in the direction sought with a large enough effect; inconclusive means small, poorly fitted or top-dose-only effect, or another doubt; inactive means no such curve, though single readings can be large; an effect the other way counts as inactive or inconclusive.

SMILES	EPAC2 antagonist	USP1-UAF1 inh	LDHA inh	EPAC2 agonist	EPAC1 agonist	EPAC1 antagonist
CCCCC(CC)C(=O)Nc1ccc(Nc2ccccc2)cc1 (stereo unspecified)	-19%	-13%	-6	-13%	63µM*	40%
CC(C)OCCCNC(=O)c1cc(S(=O)(=O)N2CCc3ccccc32)cn1C	11%	-26%	0	1%	-2%	8%
O=C1/C(=C/c2ccco2)Oc2c1ccc(O)c2CN1CCCCC1	53%	32µM*	11	-34%	?	-16%
CN(C)c1ccc(/C=C/C(=O)c2cccc(Br)c2)cc1	56%	i	-1	100µM*	100µM*	68%
CCCCC(=O)Nc1ccc(C(=O)NNC(=O)c2ccc(C)c(Br)c2)cc1	-1%	-9%	-47*	0%	-4%	-21%
Brc1cccc[n+]1CCCCCC[n+]1ccccc1Br	.	.	-60*	.	.	.
CC(=O)c1ccc(NCC(=O)N2N=C(c3ccc(C)o3)CC2c2cccs2)cc1 (stereo unspecified)	.	.	-15	.	.	.
COc1cccc(C(NC(C)=O)c2nc(-c3cccc(C(C)C)c3)cs2)c1 (stereo unspecified)	-26%	.	0	16%	-3%	-7%
CCOC(=O)CN1C(=O)S/C(=C/c2ccc(N3CCCCC3)o2)C1=O	38%	?	1	22%	8%	17%
Cc1[nH]n(-c2ncc(-c3ccccc3)s2)c(=O)c1C(c1ccc(Br)cc1)C(C#N)C#N (stereo unspecified)	-18%	-24%	-6	3%	10%	16µM*
CCOc1ccc(/C=C(\C#N)C(=O)Nc2cccnc2)cc1	4%	-20%	-2	-7%	-5%	10%
CCN(CC)S(=O)(=O)c1ccc(CN)s1	.	.	0	.	.	.
Cc1ccc(-c2nc3cc(NC(=O)/C=C/c4ccco4)ccc3o2)cc1	.	.	-3	.	.	.
Cc1cc(/C=C2\SC(=S)N(Cc3ccco3)C2=O)c(C)n1-c1cccnc1	51%	55%	0	100µM*	-12%	-7%
Cc1ccc(NC(=O)CN2C(=O)N/C(=C/c3cccn3-c3ccc(C(=O)O)cc3)C2=O)cc1	-15%	?	-30*	2%	21%	?
CN(C)CCNc1oc(-c2cccc(Cl)c2)nc1C#N	0%	-21%	-33*!	-2%	5%	6%
Nc1ccc(N)c(C(=O)O)c1	-7%	20µM*	-2	8%	12%	?
COc1ccccc1N1CCN(C(C(=O)O)c2c[nH]c3ccc(NC(=O)CCC(=O)O)cc23)CC1 (stereo unspecified)	.	.	-21	.	.	.
NS(=O)(=O)c1cc(C(=O)Nc2ccc3c(c2)CCC3)ccc1Cl	0%	-9%	-12	13%	5%	-23%
CCCCCCc1cc2cc(C(=O)NC)c(=N)oc2cc1O	16%	?	0	100µM*	10%	4%
Cc1ccc(C)c(NC(=O)CSc2nc3nc(-c4cccs4)cc(C(F)(F)F)c3c(=O)[nH]2)c1	-5%	?	-10	-6%	1%	-22%
COC(=O)C1=CN(C)C=C(C(=O)OC)C1c1cccs1	.	.	9	.	.	.
COc1ccccc1NC(=O)C(C)n1cnc2c1c(=O)n(C)c(=O)n2C (stereo unspecified)	.	.	4	.	.	.
CC(=O)c1ccc(N2C(=O)C3C(C2=O)C(C(=O)c2ccc(Cl)cc2)N2CCCC32)cc1 (stereo unspecified)	240%	18µM*	5	100µM*	?	-17%
Cc1[nH]c(=O)nc(SCc2cccc(Cl)c2)c1C#N	-1%	-16%	-16	-4%	-1%	?
SMILES	EPAC2 antagonist	USP1-UAF1 inh	LDHA inh	EPAC2 agonist	EPAC1 agonist	EPAC1 antagonist
CC(=O)NC(c1ccc(Cl)cc1)c1ccc2cccnc2c1O (stereo unspecified)	20µM*	8%	8	9%	-2%	-12%
CC[C@@]1(c2ccccc2OC)ON(c2ccccc2C(F)(F)F)C1=O	14µM*	-32%	2	1%	-8%	-22%
CCCCCCOC(=O)C(C#N)c1nc2ccccc2nc1N1CCCCC1 (stereo unspecified)	-4%	-8%	-14	19%	112µM*	95%
CN(C)c1ccc(-c2cc3ccccc3c(=O)o2)cc1	94%	-27%	3	100µM*	-1%	12%
CCNc1sc(C(C)=O)c(N)c1C#N	.	.	-35*	.	.	.
O=[N+]([O-])c1cc(Cl)ccc1NCCc1ccccn1	56µM*	-9%	5	-3%	-2%	-14%
NS(=O)(=O)c1ccc(CCNc2ncnc3c2cnn3-c2ccc(F)cc2)cc1	.	.	-7	.	.	.
COc1cc(/C=N/N=C2/C(=O)Nc3ccccc32)ccc1O	-3%	-23%	16	-10%	-8%	-17%
CC1=NN(c2ccccc2)C(=O)/C1=C\c1ccc(Oc2ccc([N+](=O)[O-])cc2[N+](=O)[O-])cc1	2%	?	10	3%	11%	79µM*
COc1cccc(NS(=O)(=O)c2ccc3c(c2)C2C=CCC2C(c2ccc(C(=O)O)cc2)N3)c1 (stereo unspecified)	3%	?	16	-4%	-7%	50µM*
O=C(O)c1nn(Cc2ccccc2)c(=O)c2ccccc12	.	.	-32*	.	.	.
O=C(N/N=C/c1ccc(O)c(Br)c1)c1cc2c(ccc3ccccc32)o1	-5%	-5%	-19	6%	5%	1%
Cc1cc(C2=NNC(=Nc3ccccc3)SC2)c(C)n1CC1CCCO1 (stereo unspecified)	.	.	-36*	.	.	.
O=C(O)c1ccc2nc(-c3ccco3)c(-c3ccco3)nc2c1	-1%	-26%	21	8%	16%	2%
CN1C(=O)c2ccccc2Sc2ccc(NC(=O)N3CCN(c4ccc(F)cc4)CC3)cc21	.	7%	-4	.	.	.
NC(=O)COc1ccccc1	4%	-7%	-4	-2%	-24%	-9%
CCCc1c(C(=O)OCC)sc(N)c1C#N	4%	-15%	-8	0%	-4%	-8%
CCn1c(CNC(=O)c2ccc3c(c2)OCO3)nnc1SCC(=O)c1ccc(OC)cc1	.	.	-30*	.	.	.
O=C(N/N=C/c1ccc([N+](=O)[O-])o1)c1cc2c(ccc3ccccc32)o1	-17%	-29%	-4	4%	13%	-1%
COc1cc(C(=O)Nc2ccc(NS(C)(=O)=O)cc2)cc2c1OCCO2	.	.	-1	.	.	.
CS(=O)(=O)c1ccc2c(c1)sc1nc(=O)c(/C=C3/C=CC(=O)C(O)=C3)c(N)n12	0%	?	-13	1%	-5%	50µM*

Bioassay records (PubChem)
